# Reference: PubChem BioAssay (EPA / NIEHS)
# Active and inactive are the calls of the source. How the source made its calls: active means hit-call score of the fitted dose curve at least 0.9, where 1 is the maximum; inactive means score below 0.9.
# Read-out: CYP2C8 (gene 1558)
# Experiment: LTEA_HepaRG_CYP2C8: Life Technologies and Expression Analysis (LTEA) Assay for CYP2C8 using HepaRG (AID 2283483)
# Settings: mRNA level, 48 h; actives raise or lower the signal
# Protocol: LTEA_HepaRG is a cell based, multiplexed-readout assay that uses HepaRG, a human liver cell line, with measurements taken at 48 hours after chemical dosing on a 96-well plate.LTEA_HepaRG_CYP2C8 is one of 102 assay component(s) measured in the LTEA HepaRG cell culture assay. It is a marker of NR mediated metabolism.Data from the assay component LTEA_HepaRG_CYP2C8 was analyzed into 1 endpoint. This assay endpoint, LTEA_HepaRG_CYP2C8, was analyzed with bidirectional fitting relative to DMSO as the negative control and baseline of activity. Using a type of inducible reporter, measures of mRNA induction for gain or loss-of-signal activity can be used to understand regulation of transcription factor activity. To generalize the intended target to other relatable targets, this assay endpoint is annotated to the cyp intended target family, where the subfamily is xenobiotic metabolism.
# A total of 1060 chemcials from the ToxCast library were tested in eight-point concentration-response experiments. Cell culture and cytotoxicity assays were conducted at Thermo Fisher Scientific's Custom Services facility (Madison, WI). A single lot of human HepaRG cells (Thermo Fisher Scientific, Frederick, MD) was used for the cell culture experiments. 96-well format collagen type I coated plates of human HepaRG cells were prepared using established methods. Briefly, cryopreserved HepaRG cells were thawed, plated at a density of approximately 100,000 cells/well in HepaRG Thaw, Plate, and General Purpose media (HPRG770, Thermo Fisher Scientific), and incubated for 48 hours. 0.5% DMSO was selected as vehicle control to balance the requisite need of DMSO in HepaRG cultures to maintain differentiation (for example, baseline metabolism, proportions of hepatocytes vs. cholangiocytes), while enabling further hepatic receptor pathway activation (for example, PXR and CAR) in response to chemical exposure. 48 hours after plating, the culture medium was replaced with HepaRG Serum-Free Incudtion Media. Cells were exposed to each test chemical in duplicate and maintained in CO2 incubators for another 48 hours. Chemical plates were thawed to room temperature and 200x concentrations of treatment groups were prepared. 8-point conentration-reponse curves were made with the highest exposure at 100 uM, followed by half-log dilutions, all in 0.5% DMSO. Each test plate contained variouse controls, induction positive controls (1mM phenobarbital), cytotoxicity positive controls ([…] aflatoxin B1), vehicle controls (0.5% DMSO), and total lysis controls (0.5% DMSO). Cell morphology images were taken using an Essen IncuCyte FLR automated microscope, with six 96-well plates imaged in about 24 minutes. Images were captured and exported and JPEG files. Spent culture media was transfered to black-well plates for the LDH assay, and remaining media was sorted at -80 C for later use. Cells were treated with RLT buffer and frozen until shipped for gene expression analysis. Total RNA was isolated from the cell suspension in 75 uL of Buffer RLT (Qiagen, Germantown, MD 20874) by Quintiles/Expression Analysis (Durham, NC) using a custom isolation procedure. Total RNA from each plate well was transferred to a preamplification plate. Fluidigm's 96.96 Dynamic ArrayTM (Fluidigm, Amsterdam, the Netherlands) technology was used for gene expression analyses by quantitative reverse transcription polymerase chain reaction (qRT-PCR, performed by Quintiles/Expression Analysis, Durham, NC)89. Standard TaqManTM Assays (Applied Biosystems/ThermoFisher Scientific, Foster City, CA) were used to assess the expression of 93 genes selected based on their selectivity and sensitivity to important hepatic receptors known to be modulated by environmental chemicals; importance in human hepatocyte functionality; and hepatotoxicity. […]
Structure (SMILES),outcome,AC50
C=CC(N)=O,inactive,–
COS(=O)(=O)OC,inactive,–
C1CC2OC2CC1C1CO1 (stereo not given),inactive,–
COc1ccc(O)c(C(C)(C)C)c1,inactive,–
Clc1ccc(Cl)cc1,inactive,–
O=C(O)C(F)(F)C(F)(F)C(F)(F)C(F)(F)C(F)(F)F,–,8.32 µM (active)
Oc1ccc(Cl)cc1Cl,inactive,–
CCOP(=S)(OCC)SCSC(C)(C)C,inactive,–
CCC(C)(c1ccc(O)cc1)c1ccc(O)cc1,inactive,–
Cc1ccc(O)c(C)c1,inactive,–
CCOC(=O)C(O)(c1ccc(Cl)cc1)c1ccc(Cl)cc1,–,21.6 µM (active)
CCC(=O)O[C@H]1CC[C@H]2[C@@H]3CCC4=CC(=O)CC[C@]4(C)[C@H]3CC[C@]12C,inactive,–
CC(C)(O)C(=O)Nc1ccc([N+](=O)[O-])c(C(F)(F)F)c1,inactive,–
CC(c1ccc(O)cc1)(c1ccc(O)cc1)c1ccc(O)cc1,inactive,–
Cc1cccc(C)c1N,inactive,–
O=C(NC(=O)c1c(F)cccc1F)Nc1cc(Cl)c(OC(F)(F)C(F)F)c(Cl)c1,inactive,–
C[C@]12CCC(=O)C=C1CC[C@@H]1[C@@H]2CC[C@@]2(C)[C@H]1CC[C@]2(C)O,inactive,–
Oc1ccc(C(c2ccc(O)cc2)(C(F)(F)F)C(F)(F)F)cc1,inactive,–
c1ccc(-c2ccccc2)cc1,inactive,–
CCOCCOC(C)=O,inactive,–

Structure (SMILES),outcome,AC50
Cc1cc(O)ccc1Cl,inactive,–
ClC(Cl)=C(c1ccc(Cl)cc1)c1ccc(Cl)cc1,–,3.63 µM (active)
C[C@]12CCC(=O)C=C1CC[C@@H]1[C@@H]2CC[C@]2(C)C(=O)CC[C@@H]12,inactive,–
Cc1cccc([N+](=O)[O-])c1,inactive,–
Oc1c(Cl)c(Cl)c(Cl)c(Cl)c1Cl,–,4.44 µM (active)
Cc1cc(-c2ccc(N)c(C)c2)ccc1N,inactive,–
CCCN(CCC)N=O,inactive,–
CCC(C)c1cc([N+](=O)[O-])cc([N+](=O)[O-])c1O (stereo not given),–,2.6 µM (active)
CC1=C2C[C@H]3[C@@H](CC=C4C[C@@H](O)CC[C@@]43C)[C@@H]2CC[C@]12O[C@@H]1C[C@H](C)CN[C@H]1[C@H]2C,inactive,–
CCCCCCOC(=O)c1ccccc1C(=O)OCCCCCC,inactive,–
CC#Cc1cc(C)nc(Nc2ccccc2)n1,–,48 µM (active)
Cc1ccccc1[N+](=O)[O-],inactive,–
Cc1ccccc1CO[C@@H]1C[C@@]2(C(C)C)CC[C@]1(C)O2,–,50 µM (active)
Nn1cnnc1,inactive,–
Cc1ccccc1O,inactive,–
ClC1=C(Cl)[C@]2(Cl)[C@@H]3[C@H]4C[C@H]([C@@H]5O[C@H]45)[C@@H]3[C@@]1(Cl)C2(Cl)Cl,inactive,–
Clc1ccc(C(c2ccccc2Cl)C(Cl)(Cl)Cl)cc1 (stereo not given),–,0.794 µM (active)
C=CC(=O)NCNC(=O)C=C,inactive,–
Clc1ccc(C(Cl)(Cl)Cl)cc1,inactive,–
O=C(O)C(F)(F)C(F)(F)C(F)(F)C(F)(F)C(F)(F)C(F)(F)C(F)(F)C(F)(F)C(F)(F)F,–,76.6 µM (active)
